Where “and” joins values, the source holds several entries; their conditions need not be identical. Equal values may be shown once. In all, about 5,500 compounds went through this assay and about 2,000 (36%) were called active. Inconclusive results (about 18%) are left out. Rule as the data show it: active = normalized growth mostly below about 0.91 (no sharp cut-off); inconclusive = no clear call, values can overlap the other calls; inactive = mostly above about 0.92. Some of the results follow.
Assay: chemical genetic growth profiling, strain panel (AID 1159580);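 also: tested at 20 µM; growth read once vehicle control cultures reached saturation at 30 °C; 1 = growth at the plate median or of vehicle wells; lower values mean less growth of the strain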
Details: S. cerevisiae deletion strains, growth OD

Measured: normalized growth

COc1cccc2c1cc([N+](=O)[O-])c1c(C(=O)O)cc3c(c12)OCO3
inactive: locus YAL021C, strain ccr4, stronger effect = lower value 1.01 | locus YAL026C, strain drs2, stronger effect = lower value 1.02 | locus YAL030W, strain snc1, stronger effect = lower value 1.02 | locus YBL061C, strain skt5, stronger effect = lower value 1.02 | locus YBR009C, strain hhf1, stronger effect = lower value 1.03 | locus YBR021W, strain FUR4, stronger effect = lower value 0.991 | locus YBR023C, strain chs3, stronger effect = lower value 1.02 | locus YBR171W, strain sec66, stronger effect = lower value 1.05 | locus YBR229C, strain ROT2, stronger effect = lower value 1.01 | locus YBR231C, strain swc5, stronger effect = lower value 1.03 | locus YBR279W, strain paf1, stronger effect = lower value 1.02 | locus YCL011C, strain gbp2, stronger effect = lower value 1.03 | locus YCL016C, strain dcc1, stronger effect = lower value 1.02 | locus YCL029C, strain bik1, stronger effect = lower value 1.02 | locus YCL061C, strain MRC1, stronger effect = lower value 1.02 | locus YCL069W, strain vba3, stronger effect = lower value 1.02 | locus YCR088W, strain abp1, stronger effect = lower value 1.02 | locus YDL005C, strain med2, stronger effect = lower value 1.04 | locus YDL035C, strain GPR1, stronger effect = lower value 1.01 | locus YDL040C, strain nat1, stronger effect = lower value 1 | locus YDL074C, strain BRE1, stronger effect = lower value 1.04 | locus YDL101C, strain DUN1, stronger effect = lower value 1.03 | locus YDL134C, strain PPH21, stronger effect = lower value 1.01 | locus YDL185W, strain tfp1, stronger effect = lower value 1 | locus YDL192W, strain arf1, stronger effect = lower value 1.04 | locus YDR001C, strain nth1, stronger effect = lower value 1.02 | locus YDR069C, strain doa4, stronger effect = lower value 1.02 | locus YDR101C, strain arx1, stronger effect = lower value 1.03 | locus YDR137W, strain rgp1, stronger effect = lower value 1.03 | locus YDR150W, strain NUM1, stronger effect = lower value 1.02 | locus YDR159W, strain sac3, stronger effect = lower value 1.04 | locus YDR162C, strain NBP2, stronger effect = lower value 1.03 | locus YDR195W, strain ref2 1 | locus YDR297W, strain sur2, stronger effect = lower value 1.03 | locus YDR318W, strain mcm21, stronger effect = lower value 1.02 | locus YDR334W, strain swr1, stronger effect = lower value 1.02 | locus YDR335W, strain msn5, stronger effect = lower value 1.02 | locus YDR388W, stronger effect = lower value 1.02 | locus YDR392W, strain spt3, stronger effect = lower value 0.971 | locus YDR502C, strain sam2, stronger effect = lower value 1.01 | locus YEL003W, strain gim4, stronger effect = lower value 1.03 | locus YEL037C, strain rad23, stronger effect = lower value 1.02 | locus YEL061C, strain CIN8 (second series), stronger effect = lower value 1.02 | locus YEL061C, strain CIN8, stronger effect = lower value 1.01 | locus YER015W, strain faa2, stronger effect = lower value 1.02 | locus YER016W, strain bim1, stronger effect = lower value 1.02 | locus YER110C, stronger effect = lower value 1.01 | locus YER111C, strain swi4, stronger effect = lower value 1.03 | locus YER155C, strain BEM2 (second series), stronger effect = lower value 1.03 | locus YER155C, strain BEM2, stronger effect = lower value 1.01 | locus YER167W, strain BCK2, stronger effect = lower value 0.999 | locus YFR010W, strain ubp6, stronger effect = lower value 1.02 | locus YGL078C, strain dbp3, stronger effect = lower value 0.997 | locus YGL086W, strain mad1, stronger effect = lower value 1.03 | locus YGL167C, strain pmr1, stronger effect = lower value 1.04 | locus YGL173C, strain kem1, stronger effect = lower value 1.04 | locus YGL227W, strain vid30, stronger effect = lower value 1.02 | locus YGL240W, strain doc1, stronger effect = lower value 1.03 | locus YGL248W, strain PDE1, stronger effect = lower value 1.01 | locus YGL253W, strain hxk2, stronger effect = lower value 1.01 | locus YGR135W, strain pre9, stronger effect = lower value 0.994 | locus YGR229C, strain SMI1, stronger effect = lower value 1.02 | locus YGR252W, strain gcn5, stronger effect = lower value 0.906 | locus YHR013C, strain ard1, stronger effect = lower value 1.02 | locus YHR027C, strain rpn1, stronger effect = lower value 1.02 | locus YHR030C, strain SLT2, stronger effect = lower value 1.01 and 0.92 | locus YHR079C, strain IRE1 (second series), stronger effect = lower value 1.01 | locus YHR079C, strain IRE1, stronger effect = lower value 0.914 | locus YHR094C, strain hxt1, stronger effect = lower value 1.02 | locus YHR129C, strain ARP1, stronger effect = lower value 1.01 | locus YHR142W, strain chs7, stronger effect = lower value 1.01 | locus YHR200W, strain rpn10, stronger effect = lower value 1.02 | locus YIL066C, strain RNR3, stronger effect = lower value 1.02 | locus YIL073C, strain SPO22, stronger effect = lower value 1.03 | locus YIL125W, strain kgd1, stronger effect = lower value 0.995 | locus YIR030C, strain dcg1, stronger effect = lower value 1.02 | locus YJL092W, strain hpr5, stronger effect = lower value 1.02 | locus YJL095W, strain BCK1 (second series), stronger effect = lower value 1.01 | locus YJL095W, strain BCK1, stronger effect = lower value 1.04 and 0.987 | locus YJL115W, strain asf1, stronger effect = lower value 1.02 | locus YJL129C, strain trk1, stronger effect = lower value 1.03 | locus YJL134W, strain LCB3, stronger effect = lower value 1.02 | locus YJL154C, strain vps35, stronger effect = lower value 1.02 | locus YJL164C, strain tpk1, stronger effect = lower value 0.991 | locus YJL166W, strain qcr8, stronger effect = lower value 1.02 | locus YJL168C, strain set2, stronger effect = lower value 1.01 | locus YJL187C, strain SWE1 (second series), stronger effect = lower value 1.03 | locus YJL187C, strain SWE1, stronger effect = lower value 1.02 | locus YJR043C, strain POL32, stronger effect = lower value 1.01

Source: PubChem BioAssay AID1159580 (chemical genetic matrix, 2015)
